Experimental data as given in PubChem BioAssay (NCI).
The panel holds about 83,000 compounds, 20% with a hit somewhere; the sample as a whole holds those more often.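 Interpretation: 100, growth as untreated; towards 0, rising growth inhibition; 0, no net growth; 0 to -100, cell death. Compounds scoring below 10 were considered active.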 The source made the active and inactive calls.

Tested on: EKVX NSCLC
Test: NCI-60 one-dose screen, 48 h (100 = growth as untreated, 0 = no growth, -100 = all killed)
Details: 10 µM unless noted

Row | Structure (SMILES) | growth
1 | COc1ccc(C(O)c2cc3c(N)c(C(=O)Nc4cccc(Br)c4)sc3nc2C)cc1 (stereo not given) | 46.2% (inactive)
2 | CC/C(=C(/c1ccc(Cl)cc1)c1ccc(OCCN2CCCCC2)cc1)c1ccc(OC)cc1 | 58.5% (inactive)
3 | CCOC(=O)c1c2c(n3cccc(F)c13)C(=O)c1ncccc1C2=O | 27.7% (inactive)
4 | CC(=O)O[C@@H]1C[C@]2(C(C)C)O[C@@]1(C)[C@@H]1CCC(C)=C1[C@@H]2OC(=O)/C=C/c1ccccc1 | 83.5% (inactive)
5 | O=C(O)c1ccc(-n2cc(/C=N/Nc3ccccc3)c(-c3ccc(F)cc3F)n2)cc1 | 55.2% (inactive)
6 | O=C(NCc1ccc(Cl)cc1Cl)C1CCC(=O)N1c1cccs1 (stereo not given) | 91.3% (inactive)
7 | CCSc1oc(-c2ccccc2)nc1[P+](c1ccccc1)(c1ccccc1)c1ccccc1 | 11% (inactive)
8 | O=C1C(=O)N(Cc2ccc(-c3ccccc3)cc2)c2ccc(OC(F)(F)F)cc21 | 94.3% (inactive)
9 | Cc1nc2sc(C(=O)Nc3ccc(Br)cc3)c(N)c2cc1C(O)c1ccccc1 (stereo not given) | 55.3% (inactive)
10 | O=C(Cn1cc(CSc2nc3ccccc3o2)nn1)Nc1ccc(F)cc1F | 119% (inactive)
11 | COC(=O)c1nc(-c2ccc(C)cc2)oc1S(=O)(=O)c1cccc(OC)c1 | 100% (inactive)
12 | COc1ccc(C/C(C)=C(/c2ccc(OCCN(C)C)cc2)c2ccc(OC(=O)NCc3ccccc3)cc2)cc1 | 72.2% (inactive)
13 | COc1ccc(/C=C(\C#N)n2nnc3cc(F)c(F)cc32)cc1 | 51.9% (inactive)
14 | COC(=O)c1c2c(c(C)[n+]([O-])c1C)C(=O)C(NCc1cccc(OC)c1)=CC2=O | 57.2% (inactive)
15 | COc1ccc(-c2nc3cc(C(=O)NCc4ccccc4)ccc3n2C2CCCCC2)cc1 | 46.4% (inactive)
16 | CCN(CC)CCn1c2ccc(OC)cc2c2sc3cc(OC)ccc3c(=O)c21 | 41.3% (inactive)
17 | COc1ccc(C(=O)N2c3ccccc3Sc3ccccc32)c(OC)c1 | 34% (inactive)
18 | CCN1CCN(C(=O)[C@]23CCC(C)(C)C[C@@H]2C2=CC[C@@H]4[C@@]5(C)CCC(=O)C(C)(C)[C@@H]5CC[C@@]4(C)[C@]2(C)CC3)CC1 | 63.3% (inactive)
19 | Clc1ccc2c(NC3CCC(N4CCOCC4)CC3)ccnc2c1 (stereo not given) | 72.6% (inactive)
20 | CCCOC(=O)Nc1nc2ccc(SCC(C)C)cc2s1 | 52.3% (inactive)

Row | Structure (SMILES) | growth
21 | COc1ccc(Nc2ncc(Br)c(NCCCNC(=O)c3cccs3)n2)cc1 | 55.6% (inactive)
22 | N#Cc1c(-c2ccccc2)cc(-c2ccc(Nc3nc(Nc4ccc(Cl)cc4)nc(Nc4ccc(Cl)cc4)n3)cc2)nc1N | 9.99% (active)
23 | COC(=O)c1c(C)c2n(c1C)C(=O)C(c1ccccc1)=C2 | 10.2% (inactive)
24 | COc1ccc(Nc2ncc(Br)c(NCCCNC(=O)C3CCCC3)n2)cc1 | 47.3% (inactive)
25 | C=CCn1c(C)nc2ccc(Nc3nc(Nc4ccc5nc(C)n(CC=C)c5c4)c4ccccc4n3)cc21 | 2.58% (active)
26 | O=C(O)c1cn(C2CC2)c2cc(N3CCN(Cc4ccc5ccccc5c4O)CC3)c(F)cc2c1=O | 66.7% (inactive)
27 | N#C/C(=C\c1c(-c2ccccc2)[nH]c2ccccc12)C(N)=O | 83.7% (inactive)
28 | COc1ccc(C2CC(c3ccc(Nc4nc(Nc5ccccc5)nc(Nc5ccccc5)n4)cc3)=NN2C(C)=O)cc1 (stereo not given) | 132% (inactive)
29 | COc1cc2c(c(OC)c1OC)CCC(c1cccc(C(=O)Nc3cccc(Cl)c3)c1)O2 (stereo not given) | 64.2% (inactive)
30 | COc1cc(OCc2cccc(Br)c2C)cc(OC)c1C=O | 80.8% (inactive)
31 | COC1=CC(c2ccc[nH]2)=N/C1=C\c1[nH]c(C)c(C(=O)OC(C)C)c1C | -41.9% (active)
32 | CCCc1c(OC(=O)c2ccccc2)nc2[nH]c(=O)sc2c1C | 97.9% (inactive)
33 | CN(C)c1ccc(-c2c(C#N)c(N)nn2C(=O)c2ccc(NC(=O)c3ccccn3)cc2)cc1 | 91.6% (inactive)
34 | CC1CCN(CCOc2ccc(CNc3ccc4nc(CCC5CCCCC5)[nH]c4c3)cc2)CC1 | 65% (inactive)
35 | COc1cc2c(cc1OCCCN1CCN(CCCOc3cc4c(cc3OC)C(=O)N3CCC[C@H]3C=N4)CC1)C=CC(C)(C)O2 | -100% (active)
36 | Oc1c(I)cc(I)cc1CNCCN(Cc1ccccn1)Cc1ccccn1 | -10.3% (active)
37 | O=CN1N=C(c2cccc(Nc3ccnc4cc(Cl)ccc34)c2)CC1c1ccccc1 (stereo not given) | 34.3% (inactive)
38 | COc1cc2c(cc1OC)C(C)N(S(N)(=O)=O)CC2 (stereo not given) | 107% (inactive)
39 | CCCC/C(CC)=N\NS(=O)(=O)c1ccc([N+](=O)[O-])cc1 | 102% (inactive)
40 | O=[N+]([O-])c1ccc(O)cc1Br | 98% (inactive)
